Measurements reported in PubChem BioAssay (NCI).
About 79,000 compounds went through this panel and 15% of them were active in at least one assay; those are over-represented in the sample as a whole. Activity calls are given as the source filed them. Cut-off read from the data, not from the text of the source: active = growth inhibition above about 70%; inactive = the rest.

Assays:
[1] = NCI Yeast Anticancer Drug Screen. Data for the rad52 strain (AID 147);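 note: 0% = growth of vehicle-treated control cultures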; conditions: S. cerevisiae rad52 mutant growth inhibition, active compounds read high
Outline: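 Screen used a yeast mutant impaired in DNA repair. After compound exposure, growth was measured. Values reflect inhibition compared with vehicle-treated cells.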

[2] = NCI Yeast Anticancer Drug Screen. Data for the wt1 strain (AID 149);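 note: 0% = growth of vehicle-treated wt1 cultures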; conditions: S. cerevisiae wt1 strain (SPY 50644) growth inhibition, active compounds read high
Outline: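 Growth inhibition read against vehicle controls after compound exposure of the wt1 yeast strain.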

[3] = NCI Yeast Anticancer Drug Screen. Data for the mgt1 strain (AID 153); conditions: S. cerevisiae mgt1 mutant growth inhibition, active compounds read high
Outline: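 Genetically defined yeast (mgt1) treated with compound; inhibition of growth expressed against vehicle-treated controls.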

[4] = NCI Yeast Anticancer Drug Screen. Data for the rad50 strain (AID 155);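 note: 0% = growth of vehicle-only cultures of the same strain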; conditions: S. cerevisiae rad50 strain growth inhibition, active compounds read high
Outline: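 Readout: growth inhibition relative to vehicle-treated cultures. Compound exposure was carried out in a genetically defined yeast strain deficient in DNA damage repair.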

[5] = NCI Yeast Anticancer Drug Screen. Data for the mec2-1 strain (AID 157); conditions: S. cerevisiae mec2-1 strain, active compounds read high
Outline: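 Readout is yeast growth inhibition, normalised to vehicle-treated controls, in the mec2-1 strain exposed to compound.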

[6] = NCI Yeast Anticancer Drug Screen. Data for the rad14 strain (AID 159);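 note: 0% = growth of vehicle-treated control cultures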; conditions: S. cerevisiae rad14 strain growth inhibition, active compounds read high
Outline: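 Growth inhibition vs vehicle controls; genetically altered yeast strain (DNA damage repair defect) treated with test compounds.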

[7] = NCI Yeast Anticancer Drug Screen. Data for the sgs1 mgt1 strain (AID 161);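 note: 0% = growth of cultures given vehicle only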; conditions: S. cerevisiae sgs1 mgt1 strain, active compounds read high
Outline: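 Growth of a repair-deficient yeast mutant was monitored after compound treatment and expressed as inhibition relative to vehicle-treated cultures.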

[8] = NCI Yeast Anticancer Drug Screen. Data for the CLN2oe strain (AID 163);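 note: 0% = growth of vehicle-only control cultures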; conditions: S. cerevisiae CLN2oe strain, active compounds read high
Outline: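 Values reflect how much compound exposure reduced yeast growth, referenced to vehicle-exposed cells. Assay organism is a strain with a defined genetic change affecting cell-cycle control.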

[9] = NCI Yeast Anticancer Drug Screen. Data for the cln2 rad14 strain (AID 165);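 note: 0% = growth equal to vehicle treated cultures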; conditions: S. cerevisiae cln2 rad14 strain, active compounds read high
Outline: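 Relative to vehicle controls, growth inhibition of compound-treated cln2 rad14 yeast was recorded.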

[10] = NCI Yeast Anticancer Drug Screen. Data for the bub3 strain (AID 167); conditions: S. cerevisiae bub3 mutant strain, active compounds read high
Outline: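 Readout: yeast growth inhibition, expressed relative to vehicle-only wells. The test organism is a mutant strain from a panel with lesions in DNA repair or checkpoint genes.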

[11] = NCI Yeast Anticancer Drug Screen. Data for the wt2 strain (AID 169);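 note: 0% = growth of vehicle-treated yeast cultures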; conditions: S. cerevisiae wt2 strain growth inhibition, active compounds read high
Outline: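 Values express reduction in yeast growth under compound treatment, referenced to vehicle-treated cells.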

[12] = NCI Yeast Anticancer Drug Screen. Data for the mlh1 strain (AID 171);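 note: 0% = growth of vehicle-treated control cultures of the same strain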; conditions: S. cerevisiae mlh1 strain growth inhibition, active compounds read high
Outline: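 Steps: expose the defined-mutant yeast strain to compound; expose a parallel culture to vehicle; measure growth; express compound effect as inhibition relative to the vehicle culture.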

[13] = NCI Yeast Anticancer Drug Screen. Data for the sgs1 strain (AID 173);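 note: 0% = growth of vehicle-only control cultures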; conditions: S. cerevisiae sgs1 mutant, active compounds read high
Outline: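 Treat defined-mutant yeast with compound; measure growth; calculate inhibition relative to vehicle-treated cells.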

[14] = NCI Yeast Anticancer Drug Screen. Data for the mlh1 rad18 strain (AID 175); conditions: S. cerevisiae mlh1 rad18 strain growth inhibition, active compounds read high
Outline: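 Test agents were incubated with a yeast strain of defined genotype (DNA damage repair defect). Inhibition of growth was derived by comparison with vehicle-exposed cultures.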

[15] = NCI Yeast Anticancer Drug Screen. Data for the rad18 strain (AID 177); conditions: S. cerevisiae rad18 mutant growth inhibition, active compounds read high
Outline: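 A genetically defined yeast mutant impaired in DNA damage repair was treated with test compounds, then its growth was measured against cultures receiving vehicle alone.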

[16] = at 5.0 µM (retest, dose inferred, filed as 0.5)
[17] = at 50.0 µM (retest, dose inferred, filed as 5.0)

Measured: growth inhibition

Cc1cc(S(=O)(=O)/N=C(/NN)NNc2cccc(C(F)(F)F)n2)c(S)cc1Cl
inactive: [1]; at 1.2 µM 1% | [1]; at 3.7 µM -1% | [1]; at 11.0 µM -2% | [1]; at 33.0 µM -4% | [1]; at 100.0 µM 23% | [2]; at 1.2 µM 0% | [2]; at 3.7 µM -2% | [2]; at 11.0 µM -2% | [2]; at 33.0 µM -7% | [2]; at 100.0 µM 10% | [3]; at 1.2 µM -3% | [3]; at 3.7 µM -3% | [3]; at 11.0 µM -5% | [3]; at 33.0 µM 10% | [3]; at 100.0 µM 18% | [4]; at 1.2 µM 0% | [4]; at 3.7 µM -2% | [4]; [16] 1% | [4]; at 11.0 µM -3% | [4]; at 33.0 µM -3% | [4]; [17] 52% | [4]; at 50.0 µM -7.1% | [4]; at 100.0 µM 10% | [5]; at 1.2 µM 0% | [5]; at 3.7 µM 2% | [5]; [16] -7% | [5]; at 11.0 µM -3% | [5]; at 33.0 µM -7% | [5]; [17] 8% | [5]; at 50.0 µM 7.75% | [5]; at 100.0 µM 16% | [6]; at 1.2 µM -1% | [6]; at 3.7 µM -1% | [6]; at 11.0 µM 1% | [6]; at 33.0 µM -1% | [6]; at 100.0 µM 14% | [7]; [16] -10% | [7]; [17] 44% | [7]; at 50.0 µM 30.6% | [8]; at 1.2 µM 3% | [8]; at 3.7 µM 1% | [8]; at 11.0 µM -2% | [8]; at 33.0 µM -12% | [8]; at 100.0 µM 3% | [9]; [16] 4% | [9]; [17] 25% | [9]; at 50.0 µM 41.5% | [10]; at 1.2 µM 4% | [10]; at 3.7 µM 1% | [10]; [16] -4% | [10]; at 11.0 µM -3% | [10]; at 33.0 µM -4% | [10]; [17] 47% | [10]; at 50.0 µM -17.4% | [10]; at 100.0 µM 12% | [11]; at 1.2 µM 0% | [11]; at 3.7 µM -2% | [11]; at 11.0 µM -3% | [11]; at 33.0 µM -5% | [11]; at 100.0 µM 18% | [12]; at 1.2 µM -3% | [12]; at 3.7 µM -2% | [12]; at 11.0 µM -4% | [12]; at 33.0 µM -5% | [12]; at 100.0 µM 19% | [13]; at 1.2 µM -1% | [13]; at 3.7 µM 1% | [13]; at 11.0 µM -2% | [13]; at 33.0 µM -1% | [13]; at 100.0 µM 25% | [14]; [16] 21% | [14]; [17] 52% | [14]; at 50.0 µM 19.6% | [15]; at 1.2 µM 0% | [15]; at 3.7 µM -1% | [15]; at 11.0 µM -6% | [15]; at 33.0 µM -3% | [15]; at 100.0 µM 16%

c1ccc2c(c1)sc1cc3ccncc3cc12
inactive: [1]; at 1.2 µM -2% | [1]; at 3.7 µM 7% | [1]; at 11.0 µM 17% | [2]; at 1.2 µM -7% | [2]; at 3.7 µM -4% | [2]; at 11.0 µM -9% | [2]; at 33.0 µM 17% | [3]; at 1.2 µM -2% | [3]; at 3.7 µM -3% | [3]; at 11.0 µM -2% | [3]; at 33.0 µM 11% | [4]; at 1.2 µM -6% | [4]; at 3.7 µM 7% | [4]; at 11.0 µM 29% | [5]; at 1.2 µM 1% | [5]; at 3.7 µM -1% | [5]; [16] 15% | [5]; at 11.0 µM 11% | [5]; at 33.0 µM 8% | [6]; at 1.2 µM 2% | [6]; at 3.7 µM 7% | [6]; at 11.0 µM 16% | [6]; at 33.0 µM 36% | [7]; [16] 12% | [8]; at 1.2 µM -2% | [8]; at 3.7 µM 0% | [8]; at 11.0 µM 7% | [8]; at 33.0 µM 26% | [9]; [16] 16% | [10]; at 1.2 µM -12% | [10]; at 3.7 µM -7% | [10]; [16] -4% | [10]; at 11.0 µM 0% | [10]; at 33.0 µM 19% | [11]; at 1.2 µM -4% | [11]; at 3.7 µM -2% | [11]; at 11.0 µM -3% | [11]; at 33.0 µM 10% | [12]; at 1.2 µM 6% | [12]; at 3.7 µM -6% | [12]; at 11.0 µM -1% | [12]; at 33.0 µM 19% | [13]; at 1.2 µM -2% | [13]; at 3.7 µM -7% | [13]; at 11.0 µM -7% | [13]; at 33.0 µM 34% | [14]; [16] 8% | [15]; at 1.2 µM -3% | [15]; at 3.7 µM -1% | [15]; at 11.0 µM 5% | [15]; at 33.0 µM 22%
active: [1]; at 33.0 µM 94% | [1]; at 100.0 µM 98% | [2]; at 100.0 µM 94% | [3]; at 100.0 µM 94% | [4]; [16] 93% | [4]; at 33.0 µM 89% | [4]; [17] 94% | [4]; at 50.0 µM 97.7% | [4]; at 100.0 µM 98% | [5]; [17] 96% | [5]; at 50.0 µM 98.2% | [5]; at 100.0 µM 89% | [6]; at 100.0 µM 97% | [7]; [17] 93% | [7]; at 50.0 µM 98.1% | [8]; at 100.0 µM 91% | [9]; [17] 96% | [9]; at 50.0 µM 96.2% | [10]; [17] 95% | [10]; at 50.0 µM 97.3% | [10]; at 100.0 µM 94% | [11]; at 100.0 µM 91% | [12]; at 100.0 µM 95% | [13]; at 100.0 µM 97% | [14]; [17] 94% | [14]; at 50.0 µM 97.4% | [15]; at 100.0 µM 97%
